High-throughput results as filed in PubChem BioAssay.
Sampled rows, rich in hits. Any-hit rate of the full collection: about 8%.
KB-V1 MDR tox: qHTS assay for MDR1-selective chemotherapeutics: Primary screen using the drug-selected MDR subline cells KB-V1; KB-V1 MDR cells viability, CellTiter-Glo, 72 h; Potency, µM (series often up to 46.1 µM), actives largely listed as cytotoxic; 400,000 tested, 3.4% active; note: % is set by controls: 0 for no effect and ±100 for the full control effect; nearly all actives have a fitted effect of over 60% in size
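qHTS viability screen in drug-selected KB-V1 MDR cells: 72 h compound treatment at 37 degrees C, ATP luminescence end point.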
KB-3-1 cytotox: qHTS assay for MDR1-selective chemotherapeutics: Primary screen using the parental adenocarcinoma cell KB-3-1; KB-3-1 viability, CellTiter-Glo ATP luminescence, 72 h; Potency, µM (titrated, usually from 46.1 µM), most hits filed as cytotoxic; 400,000 tested, 1.4% active; AID 1347075, 2019; note: % is set by controls: 0 for no effect and ±100 for the full control effect; nearly all actives have a fitted effect of over 60% in size
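Using CellTiter-Glo luminescence, growth of non-resistant KB-3-1 adenocarcinoma cells is assessed 72 h after pin-tool compound addition at 37 °C. Normalized responses across the concentration series yield fitted curves.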
SW480 rerep: A quantitative high throughput screen for small molecules that induce DNA re-replication in SW480 colon adenocarcinoma cells; SW480 DNA re-replication, Hoechst DNA content imaging, 48 h; 340,000 tested, 1.8% active; AID 624297, 2012; Potency, µM (doses to about 46.1 µM), for inactives: at the top dose re-replication activation, actives largely listed as activators; note: % of control where 0% means no effect; nearly all actives have a fitted effect of over 55% in size
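Hoechst fluorescence of nuclei (405 nm excitation, 500-530 nm emission) measured by plate-scanning imager after 48 hr compound exposure at 37 C; re-replication scored as increased number of nuclei with elevated intensity.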
HT1080-NT tox: qHTS for induction of synthetic lethality in tumor cells producing 2HG: qHTS for the HT-1080-NT fibrosarcoma cell line | 360,000 tested, 1.6% active | AID 686970, 2013 | HT-1080-NT fibrosarcoma viability, CellTiter-Glo ATP luminescence, 48 h | Potency, µM (series often up to 46.1 µM), for the others: top-dose activity, negative = less viability, actives largely listed as cytotoxic;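 note: NT is the 2HG producing partner of a matched IDH1 knockdown line; 0% = DMSO-treated cells and -100% = media-only wells without cells; nearly all actives have a fitted effect of over 55% in size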
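Toxicity toward the 2HG-producing NT line was scored as %Activity, normalised to DMSO and no-cell wells, from CellTiter-Glo luminescence after 48 hours' treatment.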
MCF10A rereplic: A quantitative high throughput screen for small molecules that induce DNA re-replication in MCF 10a normal breast cells. MCF 10A DNA re-replication, Hoechst nuclear intensity, 48 h. 350,000 tested, 2.9% active. Potency, µM (doses to about 46.1 µM), without a hit: at the top dose activity, positive = re-replication, actives largely listed as activators; note: % of control where 0% means no effect; nearly all actives have a fitted effect of over 50% in size
HT1080 IDH1KD tx: qHTS for induction of synthetic lethality in tumor cells producing 2HG: qHTS for the HT-1080-IDH1KD cell line; 360,000 tested, 2% active; HT-1080 IDH1 knockdown viability, ATP luminescence, 48 h; Potency, µM (titrated, usually from 46.1 µM), for inactives: at the top dose activity, negative = toxicity, actives largely listed as cytotoxic;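 note: 0% = DMSO wells and -100% = cell-free medium wells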
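Cytotoxicity counter-line: IDH1KD HT-1080, 48 h, CellTiter-Glo. Curves classed by r2, magnitude and activity.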
* marks the source's active call; other numbers are inactive results; i = inactive; ? = inconclusive; . = not tested or not shown; ! = a repeat was not active; [ ] = dose if it differs, or a comment. Calls come from the whole dose curve; as a rule, active = well fitted curve in the direction sought with a large enough effect; inconclusive = small, poorly fitted or top-dose-only effect, or another doubt; inactive = no such curve, though single readings can be large; an effect the other way counts as inactive or inconclusive. Potency is the fitted concentration of half-maximal effect.

SMILES	KB-V1 MDR tox	KB-3-1 cytotox	SW480 rerep	HT1080-NT tox	MCF10A rereplic	HT1080 IDH1KD tx
CN(C)c1ccc(/C=C2\CCCc3c2nc2ccccc2c3C(=O)O)cc1	i	i	23%	-14%	18µM*	0%
O=C(Nc1cccc(C(F)(F)F)c1)C1Cc2c(-c3ccccc3Oc3ccccc3)ccnc2O1 (centres undefined)	18µM*	?	.	?	.	?
COCc1cc(C)nc2c1C(=O)NC(c1ccc(Br)cc1)N2Cc1ccccc1 (centres undefined)	i	i	.	.	.	.
NC(=O)c1oc2ccccc2c1NC(=O)c1ccc(F)cc1	i	i	1%	0%	-1%	-5%
COc1c(N2C[C@@H]3CCCN[C@H]3C2)c(F)cc2c(=O)c(C(=O)O)cn(C3CC3)c12	.	.	0%	.	17%	.
Cc1c(NC(=O)COC(=O)C23CC4CC(CC(O)(C4)C2)C3)c(=O)n(-c2ccccc2)n1C	i	i	-10%	-3%	-3%	0%
CCc1ccc(/C=C2\SC(=S)N(CCCC(=O)N3CCN(C)CC3)C2=O)cc1	i	i	.	-19%	.	?
O=C(Nc1ccc(Oc2ccccc2)cc1)C1CCN(S(=O)(=O)c2ccccc2)CC1	6.5µM*	?	.	.	.	.
c1ccc2c(C3=NNC(=NC4CC4)SC3)c[nH]c2c1	i	i	-1%	-15%	6%	-3%
COc1ccc(CNC(=O)c2cnc(N3CCCC3)nc2C)cc1	i	i	.	.	.	.
C=CCOC(=O)C1=C(C)NC(=S)NC1/C=C/c1ccccc1 (centres undefined)	i	i	15µM*	13µM*	-5%	?
COc1ccc2c(c1)c(CC(=O)NCc1cc([N+](=O)[O-])ccc1O)c(C)n2C(=O)c1ccc(Cl)cc1	?	?	-2%	?	23µM*	-27%
CC(c1ccccc1)N1C(=O)/C(=C/c2ccncc2)SC1=S (centres undefined)	?	?	16µM*	?	16µM*	?
O=c1/c(=C\c2ccc(O)cc2)sc2n1C(c1ccccc1)C(c1ccccc1)=NN=2 (centres undefined)	?	?	?	-17%	7.3µM*	-22%
NCCCCNc1ncnc2ccc(-c3ccc4c(c3)OCO4)cc12	i	i	.	.	.	.
CN1CCN(Cc2c(O)ccc3cc(-c4ccccn4)c(=O)oc23)CC1	?	i	9.2µM*	10%	23µM*	11%
O=C1c2ccccc2NC(c2ccc(OCc3ccccc3)c(OCc3ccccc3)c2)N1Cc1ccco1 (centres undefined)	i	i	.	.	.	.
O=C1c2ccccc2C(=O)N1CCc1csc(-c2ccccc2)n1	16µM*	?	12%	-2%	?	-3%
O=c1cnnc(N/N=C/c2ccccn2)[nH]1	i	?	?	?	?	1.3µM*
CCn1c(=N)n(CC(=O)c2ccc(Cl)c(Cl)c2)c2ccccc21	16µM*	?	?	?	26µM*	23µM*
CC[C@H]1NC(=O)c2cc(S(N)(=O)=O)c(Cl)cc2N1	.	.	2%[20.6 µM]	.	0%[20.6 µM]	.
O=C(c1ccccc1)C(CN1CCCCC1)c1ccccc1 (centres undefined)	15µM*	5.8µM*	1.5µM*	2.6µM*	4.1µM*	10µM*
Cc1cc(C)nc(Nc2nc(C(N)Cc3ccc(Cl)cc3)cs2)n1 (centres undefined)	?	i	.	21µM*	.	15µM*
CCOc1ccc(NC(=O)c2nn(C)c3c2CS(=O)(=O)c2ccccc2-3)cc1	i	i	.	.	.	.
N=c1n(CCN2CCCCC2)c2ccccc2n1CC(O)c1ccc(Cl)c(Cl)c1 (centres undefined)	21µM*	?	-2%	11µM*	?	13µM*
SMILES	KB-V1 MDR tox	KB-3-1 cytotox	SW480 rerep	HT1080-NT tox	MCF10A rereplic	HT1080 IDH1KD tx
COc1cc(OC)c(C(=O)C=Cc2ccc(OC)c(OC)c2)c(OC)c1	?	?	18µM*	?	169%	?
Cc1ccc(NC(=O)C2CCCN(c3ncnc4c3nc3n4CCCCC3)C2)nc1 (centres undefined)	i	i	-1%	1%	5%	-14%
O=C(O)Cc1sc(Nc2ccc(F)cc2)nc1-c1cccs1	i	i	16%	4%	21µM*	-2%
Cc1c(C(=O)NCCC#N)sc(=O)n1Cc1ccc(F)cc1	i	i	.	7%	.	24%
CCOCCCN(CCC#N)S(=O)(=O)c1ccc(S(=O)(=O)N2CCCC2)cc1	26µM*	i	1%	1%	5%	4%
CCOc1ccc(S(=O)(=O)N2CCN(C(=S)NCc3ccccc3)CC2)cc1	18µM*	i	-2%	27%	?	-8%
COc1ccc(SC[C@H](C)CN2CC[C@H](O)CCC2=O)cc1	i	i	.	.	.	.
CCCCCCn1c(CN2CCN(Cc3ccccc3)CC2)nc2c1c(=O)n(C)c(=O)n2C	18µM*	?	-11%	0%	?	0%
CCCC1=C(C(=O)OCC)C(/C=C/c2ccccc2)n2ncnc2N1 (centres undefined)	?	8.9µM*	?	22µM*	?	11µM*
Cc1ccc(-c2nc(S(=O)(=O)c3ccc(C)cc3)c(SCC(=O)Nc3ccc(F)cc3)o2)cc1	i	i	.	.	.	.
COc1cc(O)c(C(CC(=O)N2CCC(C)CC2)c2ccc(OC)c(OC)c2)c(OC)c1 (centres undefined)	i	i	.	.	.	.
COc1ccc(C(=O)CCN2CCc3cc(OC)c(OC)cc3C2)cc1	i	i	2%	?	3.7µM*	?
CC(=O)Nc1cccc(Oc2cc(C#N)c(C#N)cc2N2CCCCCC2)c1	23µM*	?	-4%	?	7%	?
CCCNC(=O)C1CC(=O)N(c2ccc(OCc3ccc(Cl)cc3)cc2)C1 (centres undefined)	?	i	1%	-16%	4%	-4%
